PubChem BioAssay (NCATS)
Records with an inconclusive call do not appear. Where a call stands in place of a potency, no number is given. Activity calls are given as the source filed them. Unless noted, the call rests on the fitted dose curve; in most records, active means well fitted curve in the direction sought with a large enough effect; inconclusive means small, poorly fitted or top-dose-only effect, or another doubt; inactive means no such curve, though single readings can be large; an effect the other way counts as inactive or inconclusive.

Tests used:
[1] = qHTS for differential inhibitors of proliferation of Plasmodium falciparum line 7G8 (AID 1815);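 further: parasite growth measured after three days of incubation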; further: potency means the concentration at half of the fitted maximal effect
[2] = qHTS for differential inhibitors of proliferation of Plasmodium falciparum line GB4 (AID 1816); settings: Potency: Plasmodium falciparum GB4 proliferation inhibition;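 further: parasite growth measured after 72 h incubation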; further: potency means the concentration at half of the fitted maximal effect
[3] = qHTS for differential inhibitors of proliferation of Plasmodium falciparum line 3D7 (AID 1876);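 further: parasite growth measured after three days of culture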
[4] = qHTS for differential inhibitors of proliferation of Plasmodium falciparum line D10 (AID 1877);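 further: parasites grown with compound for 72 h before DNA staining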; further: potency means the concentration at half of the fitted maximal effect
[5] = qHTS for differential inhibitors of proliferation of Plasmodium falciparum line Dd2 (AID 1882); settings: Potency: Plasmodium falciparum Dd2 proliferation inhibition; further: nearly all actives have a fitted effect of over 65% in size; further: potency means the concentration at half of the fitted maximal effect
In short: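 RBC culture, 0.3% parasitemia / 2.5% Hct final; cpd added by pin tool in DMSO; 72 h, 37 C, 5% CO2; lysis buffer + SYBR Green I, o/n RT dark; FI 485/535; norm. to artemisinin 0.29 uM and DMSO.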

[6] = qHTS for differential inhibitors of proliferation of Plasmodium falciparum line W2 (AID 1883); settings: Potency: Plasmodium falciparum W2 proliferation inhibition;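 further: parasites grown with compound for 72 h before lysis and staining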; further: potency means the concentration at half of the fitted maximal effect
[7] = qHTS for differential inhibitors of proliferation of Plasmodium falciparum line HB3 (AID 1886); settings: Potency: Plasmodium falciparum HB3 proliferation inhibition;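 further: parasites grown with compound for 72 h before SYBR Green readout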; further: potency means the concentration at half of the fitted maximal effect
[8] = molecular target: Ferritin light chain (Equus caballus) (UniProt P02791); experiment: qHTS Validation Assay for Identification of Novel General Anesthetics (AID 2323); further: series mostly up to about 77 µM
In short: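 Competitive displacement of profluorescent 1-aminoanthracene (1-AMA, 50% saturated solution in PBS) from 10 uM horse-spleen apoferritin. Compounds incubated 10 min at room temperature; fluorescence read at 380 nm excitation/535 nm emission, normalized to free 1-AMA and complex, fitted with four-parameter Hill equation.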

[9] = molecular target: ATP-dependent DNA helicase Q1 (Homo sapiens) (UniProt P46063); experiment: qHTS Validation Assay for Inhibitors of RecQ-Like Dna Helicase 1 (RECQ1) (AID 2353)
In short: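 RECQ1T1 50 nM; forked duplex (20 bp + 30-nt ss tails) 200 nM, ATP 2 mM final; pH 8.0, 2 mM MgCl2, 2.5 ug/ml poly(dI-dC); 15 min compound preincubation; discontinuous kinetic read over 2 h at RT.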

[10] = Cytometric Cell-Based qHTS for Inhibitors of the mTORC1 Signaling Pathway in MEF (Tsc2-/-, p53-/-) Cells (AID 2660);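 further: Tsc2 and p53 null MEFs carrying empty vector with compound for 24 h; percent of cells above a phospho-rpS6 to PI ratio cutoff in each well; series mostly up to about 38 µM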
In short: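 Immunofluorescence qHTS of rpS6 Ser235/236 phosphorylation: MEFs (Tsc2-/-, p53-/-) treated 24 h, 37 C, in DMEM + 10% FBS. Alexa-488 signal normalized to PI count, referenced to rapamycin (7.5 nM) and DMSO; PI cell number recorded for viability.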

[11] = High Content Imaging Cell-Based qHTS for Inhibitors of the mTORC1 Signaling Pathway in MEF (Tsc2-/-, p53-/-) Cells (AID 2666);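 further: percent of cells scored positive for phospho-rpS6 Ser235/236 immunostaining by imaging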
In short: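 MEF Tsc2-/- p53-/- (empty vector), DMEM/10% FBS; cpd 24 h 37 °C; PFA fix, Alexa-488 p-rpS6 S235/236 Ab, Hoechst; imaged; rapamycin-defined inhibition; % positive cells/well.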

[12] = High Content Imaging Cell-Based qHTS for Inhibitors of the mTORC1 Signaling Pathway in MEF Cells (AID 2667); further: potency means the concentration at half of the fitted maximal effect
In short: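 Read-out is the share of phospho-rpS6-positive cells per well, from Hoechst-normalized Alexa-488 Ser235/236 staining imaged on IN Cell. Cells: WT Tsc2-expressing Tsc2-/-, p53-/- MEFs exposed to compound for 24 hrs.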

[13] = Cytometry Cell-Based qHTS for Inhibitors of the mTORC1 Signaling Pathway in MEF cells (AID 2668);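 further: Tsc2-/- p53-/- mouse embryonic fibroblasts stably re-expressing wild-type Tsc2; percent cells positive for phospho-rpS6 Ser235/236 relative to propidium iodide stain; series mostly up to about 38 µM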
In short: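 WT MEFs (Tsc2-/-, p53-/- stably re-expressing WT Tsc2) in DMEM + 10% FBS received compounds 24 hrs after plating, for 24 hrs at 37 degree Celsius. Fixed cells stained with Alexa-488 anti-phospho-rpS6 Ser235/236 and propidium iodide; laser-scanning cytometry read-out.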

[14] = Validation screen for inhibitors of Lassa infection (AID 463096; calls by dose curve; further: potency means the concentration at half of the fitted maximal effect)
[15] = Validation screen for small molecules that induce DNA re-replication in MCF 10A normal breast cells (AID 463097); further: nearly all actives have a fitted effect of over 60% in size
In short: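 Readout: Hoechst nuclear fluorescence intensity, 405 ex / 500-530 em, by scanning plate imager; re-replication scored as increase in nuclei with elevated DNA content. Cells exposed to compound 48 hr, 37 C, 5% CO2 beforehand.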

[16] = molecular target: Ubiquitin carboxyl-terminal hydrolase 2 (Homo sapiens) (UniProt O75604); experiment: qHTS Validation Assay for Inhibitors of Ubiquitin-specific Protease USP2a Using CHOP2 as the Reporter (AID 463106)
In short: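 Fluorescence read-out at Ex 485nm/Em 531nm after 60min RT, following addition of 25nM Ub-CHOP2 plus 25nM reporter substrate to USP2 core (10nM) pretreated 30min with compound. Data normalized to NEM full inhibition; concentration-response curves fitted.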

[17] = qHTS Assay for Modulators of Human Peripheral Myelin Protein 22 (PMP22) Expression/Activity (AID 1967; active means well fitted curve in the direction sought with a large enough effect in the signal ratio; the % refers to the signal ratio)
In short: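 MSC80 mouse Schwann cells stably carrying Pmp22 promoter–green click beetle luciferase plus EF-alpha–red luciferase control were dosed for 24h at 37 °C. Dual-colour luminescence was filter-overlap corrected; %Activity came from green/red ratio versus untreated cells.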

[18] = molecular target: RecQ-like DNA helicase BLM (Homo sapiens) (UniProt P54132); experiment: qHTS Validation Assay for Inhibitors of Bloom's syndrome helicase (BLM) (AID 2364)
In short: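 50 nM BLM preincubated 15 min at room temperature with compound in pH 8.0 Tris buffer containing 2.5 ug/ml poly(dI-dC); started with 200 nM TAMRA/BHQ-2 forked duplex and 2 mM ATP (final). Unwinding read as TAMRA fluorescence increase, two reads 2 h apart.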

[19] = qHTS Assay for Identification of Small Molecule Inducers of Hypoxia Response (AID 2120; active means well fitted curve in the direction sought with a large enough effect in the signal ratio, with a control signal flat, not every such curve was filed as active; the % refers to the signal ratio)
In short: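 HRE-bla ME-180, 2500 cells/well, 0.5% dialyzed FBS medium; cpd titration, 17 h 37 degrees C; CCF4 2.5 h RT; Ex 405, Em 460/530 ratio -> %Activity, AC50.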

Sequence of RecQ-like DNA helicase BLM (Homo sapiens) (P54132 whole entry, looked up): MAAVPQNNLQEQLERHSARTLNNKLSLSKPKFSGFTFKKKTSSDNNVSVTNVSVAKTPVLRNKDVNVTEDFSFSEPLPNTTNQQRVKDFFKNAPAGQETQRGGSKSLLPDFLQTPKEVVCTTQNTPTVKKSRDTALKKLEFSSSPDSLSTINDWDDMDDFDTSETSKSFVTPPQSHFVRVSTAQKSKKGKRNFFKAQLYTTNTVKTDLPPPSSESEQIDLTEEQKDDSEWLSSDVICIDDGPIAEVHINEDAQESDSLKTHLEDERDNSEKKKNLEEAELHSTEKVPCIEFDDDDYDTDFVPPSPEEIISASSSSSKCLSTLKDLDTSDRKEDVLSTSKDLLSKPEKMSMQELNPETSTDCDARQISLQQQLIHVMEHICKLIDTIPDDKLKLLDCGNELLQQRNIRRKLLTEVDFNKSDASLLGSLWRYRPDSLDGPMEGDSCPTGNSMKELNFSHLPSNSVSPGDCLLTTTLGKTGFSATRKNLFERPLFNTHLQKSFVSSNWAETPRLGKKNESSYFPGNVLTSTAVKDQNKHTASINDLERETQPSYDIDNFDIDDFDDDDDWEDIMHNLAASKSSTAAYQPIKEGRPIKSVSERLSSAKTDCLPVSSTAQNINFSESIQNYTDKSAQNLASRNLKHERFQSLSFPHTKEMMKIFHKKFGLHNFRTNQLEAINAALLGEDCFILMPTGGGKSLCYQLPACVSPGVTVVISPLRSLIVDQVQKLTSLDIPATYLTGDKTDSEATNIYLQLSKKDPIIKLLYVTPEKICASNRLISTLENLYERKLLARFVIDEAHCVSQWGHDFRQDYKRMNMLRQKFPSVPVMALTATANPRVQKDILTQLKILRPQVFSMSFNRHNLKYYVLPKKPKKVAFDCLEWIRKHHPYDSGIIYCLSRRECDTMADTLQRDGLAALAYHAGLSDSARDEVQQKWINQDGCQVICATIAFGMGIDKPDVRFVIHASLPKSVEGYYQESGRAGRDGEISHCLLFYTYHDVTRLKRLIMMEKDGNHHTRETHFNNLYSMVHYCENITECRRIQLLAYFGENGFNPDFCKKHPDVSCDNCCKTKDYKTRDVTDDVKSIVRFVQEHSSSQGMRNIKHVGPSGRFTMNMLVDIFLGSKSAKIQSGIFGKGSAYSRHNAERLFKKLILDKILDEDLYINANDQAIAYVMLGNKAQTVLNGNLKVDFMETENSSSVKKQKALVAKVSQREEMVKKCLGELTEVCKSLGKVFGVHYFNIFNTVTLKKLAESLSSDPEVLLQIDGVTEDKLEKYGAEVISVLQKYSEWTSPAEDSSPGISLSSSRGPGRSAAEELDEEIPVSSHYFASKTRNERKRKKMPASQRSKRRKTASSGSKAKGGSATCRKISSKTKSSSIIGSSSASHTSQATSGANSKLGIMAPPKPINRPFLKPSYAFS
Sequence of ATP-dependent DNA helicase Q1 (Homo sapiens) (P46063 whole entry, looked up): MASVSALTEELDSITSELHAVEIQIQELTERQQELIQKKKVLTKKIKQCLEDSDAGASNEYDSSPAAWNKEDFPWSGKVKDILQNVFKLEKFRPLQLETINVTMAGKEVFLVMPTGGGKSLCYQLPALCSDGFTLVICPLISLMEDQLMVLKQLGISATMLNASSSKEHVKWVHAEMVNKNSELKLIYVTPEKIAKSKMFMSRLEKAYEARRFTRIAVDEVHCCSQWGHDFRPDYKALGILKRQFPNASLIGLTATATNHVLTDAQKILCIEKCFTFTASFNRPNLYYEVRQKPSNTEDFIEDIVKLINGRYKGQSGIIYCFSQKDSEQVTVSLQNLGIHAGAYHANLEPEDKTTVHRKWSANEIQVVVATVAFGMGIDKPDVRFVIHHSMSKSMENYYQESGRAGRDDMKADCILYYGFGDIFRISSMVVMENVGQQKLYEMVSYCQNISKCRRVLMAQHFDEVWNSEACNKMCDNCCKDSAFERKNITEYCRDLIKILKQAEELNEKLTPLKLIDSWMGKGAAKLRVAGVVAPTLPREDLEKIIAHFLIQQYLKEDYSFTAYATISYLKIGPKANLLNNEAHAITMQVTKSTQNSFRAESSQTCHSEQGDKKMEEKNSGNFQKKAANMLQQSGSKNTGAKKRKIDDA
Sequence of Ferritin light chain (Equus caballus) (P02791 2-175 limits assumed): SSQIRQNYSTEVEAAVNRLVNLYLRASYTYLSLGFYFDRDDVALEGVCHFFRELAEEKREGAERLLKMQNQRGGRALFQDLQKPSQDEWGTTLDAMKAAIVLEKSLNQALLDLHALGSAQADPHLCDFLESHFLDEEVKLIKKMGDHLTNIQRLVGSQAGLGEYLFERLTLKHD
Sequence of Ubiquitin carboxyl-terminal hydrolase 2 (Homo sapiens) (O75604 whole entry, looked up): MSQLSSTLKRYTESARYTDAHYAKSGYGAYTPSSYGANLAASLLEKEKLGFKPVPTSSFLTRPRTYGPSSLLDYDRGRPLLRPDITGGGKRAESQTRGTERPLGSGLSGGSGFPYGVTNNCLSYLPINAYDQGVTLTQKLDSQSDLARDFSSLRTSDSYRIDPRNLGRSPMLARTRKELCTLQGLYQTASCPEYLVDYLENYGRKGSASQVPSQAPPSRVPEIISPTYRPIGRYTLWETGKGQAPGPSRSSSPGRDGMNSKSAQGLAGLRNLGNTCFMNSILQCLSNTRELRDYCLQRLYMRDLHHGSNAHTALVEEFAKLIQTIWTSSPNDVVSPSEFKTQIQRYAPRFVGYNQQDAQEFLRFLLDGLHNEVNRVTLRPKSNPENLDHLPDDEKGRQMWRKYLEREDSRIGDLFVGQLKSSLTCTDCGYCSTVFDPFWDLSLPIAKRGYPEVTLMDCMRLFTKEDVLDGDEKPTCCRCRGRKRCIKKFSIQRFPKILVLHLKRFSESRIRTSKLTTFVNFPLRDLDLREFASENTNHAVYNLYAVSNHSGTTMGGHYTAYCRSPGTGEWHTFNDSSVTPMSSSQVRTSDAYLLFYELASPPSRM

| SMILES | Potency [1] | Potency [2] | Potency [3] | Potency [4] | Potency [5] | Potency [6] | Potency [7] | outcome [8] | outcome [9] | Potency [10] | Potency [11] | Potency [12] | Potency [13] | Potency [14] | Potency [15] | Potency [16] | outcome [17] | Potency [18] | outcome [19] |
| --- | --- | --- | --- | --- | --- | --- | --- | --- | --- | --- | --- | --- | --- | --- | --- | --- | --- | --- | --- |
| NC(CP(=O)(O)O)C(=O)O (centres undefined) | inactive | inactive | inactive | inactive | inactive | inactive | inactive | inactive | inactive | inactive | inactive | inactive | inactive | inactive | inactive | inactive | – | – | – |
| CCCN(CCC)[C@@H]1CCc2ccc(O)cc2C1 | 8.91 µM (active) | 14.1 µM (active) | inactive | inactive | – | 11.2 µM (active) | inactive | inactive | inactive | inactive | inactive | inactive | inactive | inactive | inactive | inactive | inactive | – | – |
| C[N+](C)(C)CC(=O)O | inactive | inactive | inactive | inactive | inactive | inactive | inactive | inactive | inactive | – | – | – | – | inactive | inactive | – | inactive | inactive | – |
| CCCN(CCC)C1CCc2ccc(O)cc2C1 (centres undefined) | 8.91 µM (active) | 11.2 µM (active) | – | 10 µM (active) | – | 7.94 µM (active) | 11.2 µM (active) | inactive | inactive | inactive | inactive | inactive | inactive | inactive | inactive | inactive | inactive | inactive | – |
| NCc1cc(=O)[nH]o1 | inactive | inactive | inactive | inactive | inactive | inactive | inactive | inactive | inactive | inactive | inactive | inactive | inactive | inactive | inactive | inactive | inactive | inactive | – |
| CS(=N)(=O)CC[C@H](N)C(=O)O (some centres undefined) | inactive | inactive | inactive | inactive | inactive | inactive | inactive | inactive | inactive | inactive | inactive | inactive | inactive | inactive | inactive | inactive | – | inactive | – |
| O=C1CCCN1CC#CCN1CCCC1 | inactive | inactive | inactive | inactive | inactive | inactive | inactive | inactive | inactive | inactive | inactive | inactive | inactive | inactive | inactive | inactive | inactive | – | – |
| Cc1c(C(=O)c2cccc3ccccc23)c2cccc3c2n1[C@H](CN1CCOCC1)CO3 | – | 7.94 µM (active) | – | 12.6 µM (active) | – | 4.47 µM (active) | – | inactive | inactive | – | inactive | 18.5 µM (active) | – | inactive | – | inactive | – | – | – |
| CC(=O)NCCc1c[nH]c2ccccc12 | – | inactive | inactive | inactive | inactive | – | inactive | inactive | inactive | inactive | inactive | inactive | inactive | inactive | inactive | inactive | inactive | – | – |
| CCCCOC(=O)c1ccccc1C(=O)OCc1ccccc1 | – | – | – | – | – | – | – | – | – | – | – | – | – | – | – | – | – | – | inactive |
| CC(C)Oc1cccnc1N(C)C1CCN(Cc2ccccc2)CC1 | – | – | – | inactive | – | 4.47 µM (active) | – | inactive | inactive | inactive | inactive | inactive | inactive | inactive | – | inactive | – | inactive | – |
| CC(=O)[C@H]1CCC2C3CC[C@H]4C[C@H](O)CC[C@]4(C)C3CC[C@@]21C (some centres undefined) | 14.1 µM (active) | – | – | – | inactive | 10 µM (active) | – | inactive | inactive | inactive | inactive | inactive | inactive | inactive | – | inactive | – | – | – |
| C[C@]12N[C@H](Cc3ccccc31)c1ccccc12 | – | 1.78 µM (active) | inactive | inactive | 7.08 µM (active) | 1.58 µM (active) | inactive | inactive | inactive | inactive | inactive | inactive | inactive | inactive | inactive | inactive | – | inactive | – |
| COc1ccc2c(c[n+](C)c3c4cc5c(cc4ccc23)OCO5)c1OC | 14.1 µM (active) | 14.1 µM (active) | – | – | 11.2 µM (active) | 12.6 µM (active) | – | inactive | inactive | – | inactive | inactive | inactive | 10 µM (active) | – | inactive | – | – | – |
| O=[N+]([O-])c1cc([N+](=O)[O-])c2ccccc2c1 | – | – | – | – | – | – | – | – | – | – | – | – | – | – | – | – | – | – | inactive |
| COc1ccc(C(c2ccc(OC)cc2)C(Cl)(Cl)Cl)cc1 | – | – | – | – | – | – | – | – | – | – | – | – | – | – | – | – | – | – | inactive |
